Assay results published in the supplement of paper PMC11732987, “Enantioselective OTUD7B fragment discovery through chemoproteomics screening and high-throughput optimisation” (Communications Chemistry, 2025).

Assays:
Experiment in all cases: log2 ratio of Biotin-Ahx-Ub-VS probe labelling (compound/DMSO); higher = less target engagement, active = hit call of the paper (q ≤ 0.05, log2 ratio ≤ -1)
Conditions in all cases: treatment time: 3 h
[1] = compound: CCC1N(CCc2sccc12)C(=O)CCl
Procedure, shortened: (§1)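 For activity-based profiling, 495 µg portions of HEK293T lysate in Tris/CHAPS/IGEPAL buffer with protease inhibitors were treated in triplicate with compound at 50 or 200 µM or with DMSO for 3 h. A 1 h incubation with Biotin-Ahx-Ub-VS (0.5 µM final) followed, then NeutrAvidin enrichment, LysC and trypsin digestion and diaPASEF LC-MS/MS. The compound/DMSO base-two log ratios were averaged from median-normalised label-free quantities using an unpaired t-test. Proteins needed at least 2 unique peptides to be included.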

[2] = compound: CN1c2ccccc2C(CS1(=O)=O)NC(=O)CCl
Procedure, shortened: as §1

[3] = compound: Cl.ClCC(=O)N1CCc2ncncc2C1
Procedure, shortened: as §1

[4] = compound: Cl.Cn1ncc2C(CCCc12)NC(=O)CCl
Procedure, shortened: as §1

[5] = compound: ClCC(=O)NC1CCOc2ccccc12
Procedure, shortened: as §1

[6] = compound: ClCC(=O)NC1CCCc2ccccc12
Procedure, shortened: (§2)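 Values are average ratios of compound to vehicle from an unpaired t-test, limited to proteins with at least two unique peptides. HEK293T lysate (495 µg per sample, in Tris/CHAPS/IGEPAL buffer with protease inhibitors) was exposed in triplicate to a concentration series of compound or to vehicle for 3 h, then to Biotin-Ahx-Ub-VS at 0.5 µM final for 1 h. Labelled deubiquitinases were enriched on NeutrAvidin, digested with LysC and trypsin, and analysed by diaPASEF LC-MS/MS. Ratios are given on a log2 scale from Spectronaut label-free protein quantities normalised to the global median.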

[7] = compound: ClCC(=O)N[C@@H]1CCCc2ccccc12
Procedure, shortened: as §2

[8] = compound: ClCC(=O)N[C@H]1CCCc2ccccc12
Procedure, shortened: as §2

[9] = compound: CCC1N(CCc2cc(OC)c(Cl)cc12)C(=O)CCl
Procedure, shortened: as §1

[10] = compound: CCCC1N(CCc2cc(OC)c(OC)cc12)C(=O)CCl
Procedure, shortened: as §1

[11] = compound: CN(Cc1cccc(Br)c1)C(=O)CCl
Procedure, shortened: as §1

[12] = compound: CN(Cc1ccccc1)C(=O)CCl
Procedure, shortened: as §1

[13] = compound: COc1ccc(CN(C)C(=O)CCl)cc1
Procedure, shortened: as §1

[14] = compound: COc1cccc(CN(CCCc2ccccc2)C(=O)CCl)c1
Procedure, shortened: as §1

[15] = compound: ClCC(=O)N1CCc2cc(Cl)c(Cl)cc2C1
Procedure, shortened: as §1

[16] = compound: ClCC(=O)N1CCc2nc(ncc2C1)-c1ccccc1
Procedure, shortened: as §1

[17] = compound: ClCC(=O)N1CCc2nocc2C1
Procedure, shortened: as §1

[18] = compound: ClCC(=O)N1CCc2scc(Br)c2C1
Procedure, shortened: as §1

[19] = compound: ClCC(=O)NC(C1CCCC1)c1cccs1
Procedure, shortened: as §1

Measured: log2 ratio of Biotin-Ahx-Ub-VS probe labelling

USP8 (UniProt P40818)
UniProt P40818, sequence (P40818 whole entry): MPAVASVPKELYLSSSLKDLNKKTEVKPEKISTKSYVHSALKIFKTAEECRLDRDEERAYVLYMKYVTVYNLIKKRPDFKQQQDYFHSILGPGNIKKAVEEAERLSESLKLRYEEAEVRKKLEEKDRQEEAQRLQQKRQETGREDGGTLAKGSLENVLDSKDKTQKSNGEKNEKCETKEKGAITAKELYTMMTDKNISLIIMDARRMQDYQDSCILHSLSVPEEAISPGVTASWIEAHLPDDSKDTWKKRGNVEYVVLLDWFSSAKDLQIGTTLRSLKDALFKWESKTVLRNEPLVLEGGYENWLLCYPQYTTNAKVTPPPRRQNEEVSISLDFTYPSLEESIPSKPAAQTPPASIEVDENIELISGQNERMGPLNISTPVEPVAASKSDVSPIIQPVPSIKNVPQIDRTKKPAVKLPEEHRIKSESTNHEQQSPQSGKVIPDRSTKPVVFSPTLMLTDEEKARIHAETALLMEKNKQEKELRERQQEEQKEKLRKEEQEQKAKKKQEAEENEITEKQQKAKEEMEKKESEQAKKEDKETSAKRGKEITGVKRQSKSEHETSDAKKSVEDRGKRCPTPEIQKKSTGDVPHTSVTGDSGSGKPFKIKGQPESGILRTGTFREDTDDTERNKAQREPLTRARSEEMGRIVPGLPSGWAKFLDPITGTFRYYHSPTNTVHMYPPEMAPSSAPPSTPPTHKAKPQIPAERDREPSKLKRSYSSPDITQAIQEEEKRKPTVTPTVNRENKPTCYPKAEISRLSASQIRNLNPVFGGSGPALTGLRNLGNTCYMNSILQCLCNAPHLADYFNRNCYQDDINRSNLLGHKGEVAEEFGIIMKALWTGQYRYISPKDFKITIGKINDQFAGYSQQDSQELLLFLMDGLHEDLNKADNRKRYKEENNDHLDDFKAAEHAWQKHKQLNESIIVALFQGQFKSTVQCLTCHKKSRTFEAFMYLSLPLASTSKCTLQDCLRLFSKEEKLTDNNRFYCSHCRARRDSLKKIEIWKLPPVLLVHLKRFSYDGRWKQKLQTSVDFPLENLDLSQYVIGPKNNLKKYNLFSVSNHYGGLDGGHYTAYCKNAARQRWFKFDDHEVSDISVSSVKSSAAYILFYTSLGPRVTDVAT
inactive: [1]; compound concentration: 50uM -0.18 | [1]; compound concentration: 200uM -0.116 | [2]; compound concentration: 50uM -0.21 | [2]; compound concentration: 200uM -0.21 | [3]; compound concentration: 50uM -0.0841 | [3]; compound concentration: 200uM -0.378 | [4]; compound concentration: 50uM -0.0611 | [4]; compound concentration: 200uM 0.0851 | [5]; compound concentration: 50uM -0.212 | [5]; compound concentration: 200uM -0.0542 | [6]; compound concentration: 0.78uM -0.0473 | [6]; compound concentration: 1.56uM 0.0438 | [6]; compound concentration: 3.13uM -0.127 | [6]; compound concentration: 6.25uM -0.0217 | [6]; compound concentration: 12.5uM -0.0947 | [6]; compound concentration: 25uM -0.0983 | [6]; compound concentration: 50uM -0.0766 | [6]; compound concentration: 100uM -0.0121 | [6]; compound concentration: 200uM -0.102 | [7]; compound concentration: 0.78uM -0.0947 | [7]; compound concentration: 1.56uM -0.0445 | [7]; compound concentration: 3.13uM -0.000329 | [7]; compound concentration: 6.25uM -0.0324 | [7]; compound concentration: 12.5uM -0.0744 | [7]; compound concentration: 25uM -0.057 | [7]; compound concentration: 50uM -0.0549 | [7]; compound concentration: 100uM -0.0496 | [7]; compound concentration: 200uM -0.123 | [8]; compound concentration: 0.78uM -0.131 | [8]; compound concentration: 1.56uM -0.0656 | [8]; compound concentration: 3.13uM -0.0464 | [8]; compound concentration: 6.25uM 0.0547 | [8]; compound concentration: 12.5uM 0.00701 | [8]; compound concentration: 25uM -0.0406 | [8]; compound concentration: 50uM 0.000255 | [8]; compound concentration: 100uM -0.0245 | [8]; compound concentration: 200uM -0.143 | [9]; compound concentration: 50uM -0.0467 | [9]; compound concentration: 200uM -0.231 | [10]; compound concentration: 50uM -0.414 | [10]; compound concentration: 200uM -0.636 | [11]; compound concentration: 50uM -0.123 | [11]; compound concentration: 200uM -0.132 | [12]; compound concentration: 50uM -0.346 | [12]; compound concentration: 200uM -0.338 | [13]; compound concentration: 50uM -0.306 | [13]; compound concentration: 200uM -0.187 | [14]; compound concentration: 50uM -0.167 | [14]; compound concentration: 200uM -0.253 | [15]; compound concentration: 50uM 0.0209 | [15]; compound concentration: 200uM -0.351 | [16]; compound concentration: 50uM -0.00835 | [16]; compound concentration: 200uM -0.371 | [17]; compound concentration: 50uM -0.247 | [17]; compound concentration: 200uM -0.347 | [18]; compound concentration: 50uM -0.126 | [18]; compound concentration: 200uM -0.311 | [19]; compound concentration: 50uM -0.0892 | [19]; compound concentration: 200uM -0.0187

USP25 (UniProt Q9UHP3)
UniProt Q9UHP3, sequence (Q9UHP3 whole entry): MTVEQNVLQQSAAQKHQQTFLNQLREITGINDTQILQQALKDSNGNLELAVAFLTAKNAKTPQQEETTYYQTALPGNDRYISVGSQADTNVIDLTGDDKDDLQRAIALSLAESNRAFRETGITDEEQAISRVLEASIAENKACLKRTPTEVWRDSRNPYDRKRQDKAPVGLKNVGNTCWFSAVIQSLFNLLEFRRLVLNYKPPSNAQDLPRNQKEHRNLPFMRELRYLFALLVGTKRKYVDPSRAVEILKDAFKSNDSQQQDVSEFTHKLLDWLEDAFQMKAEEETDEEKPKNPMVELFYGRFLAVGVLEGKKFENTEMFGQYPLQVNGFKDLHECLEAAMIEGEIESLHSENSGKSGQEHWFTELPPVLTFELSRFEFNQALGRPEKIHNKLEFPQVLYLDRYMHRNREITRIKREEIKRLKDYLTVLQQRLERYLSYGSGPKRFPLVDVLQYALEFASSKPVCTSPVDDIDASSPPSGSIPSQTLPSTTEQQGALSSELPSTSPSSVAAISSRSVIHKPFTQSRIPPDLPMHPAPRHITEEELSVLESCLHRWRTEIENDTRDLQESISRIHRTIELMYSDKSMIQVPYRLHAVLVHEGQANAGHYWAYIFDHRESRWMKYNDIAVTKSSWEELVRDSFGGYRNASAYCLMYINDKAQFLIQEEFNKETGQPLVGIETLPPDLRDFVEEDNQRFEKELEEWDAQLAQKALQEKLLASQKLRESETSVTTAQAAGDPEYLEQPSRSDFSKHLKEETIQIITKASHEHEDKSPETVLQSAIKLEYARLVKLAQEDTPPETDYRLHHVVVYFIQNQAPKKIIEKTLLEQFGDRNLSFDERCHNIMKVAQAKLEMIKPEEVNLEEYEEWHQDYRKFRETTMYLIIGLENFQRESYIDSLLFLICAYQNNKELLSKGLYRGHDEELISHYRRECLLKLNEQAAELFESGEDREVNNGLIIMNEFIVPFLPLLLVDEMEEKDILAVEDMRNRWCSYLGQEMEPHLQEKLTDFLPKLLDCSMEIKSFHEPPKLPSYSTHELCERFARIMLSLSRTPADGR
inactive: [1]; compound concentration: 50uM 0.366 | [2]; compound concentration: 50uM -0.365 | [2]; compound concentration: 200uM -0.0888 | [3]; compound concentration: 50uM -0.861 | [4]; compound concentration: 50uM 0.177 | [4]; compound concentration: 200uM -0.552 | [5]; compound concentration: 50uM 0.145 | [5]; compound concentration: 200uM -0.0181 | [6]; compound concentration: 0.78uM -0.139 | [6]; compound concentration: 1.56uM -0.159 | [6]; compound concentration: 3.13uM -0.428 | [6]; compound concentration: 6.25uM -0.379 | [6]; compound concentration: 12.5uM -0.358 | [6]; compound concentration: 25uM -0.339 | [6]; compound concentration: 50uM -0.0397 | [6]; compound concentration: 100uM -0.3 | [6]; compound concentration: 200uM -0.848 | [7]; compound concentration: 0.78uM -0.531 | [7]; compound concentration: 1.56uM -0.227 | [7]; compound concentration: 3.13uM -0.277 | [7]; compound concentration: 6.25uM -0.312 | [7]; compound concentration: 12.5uM -0.223 | [7]; compound concentration: 25uM -0.606 | [7]; compound concentration: 50uM -0.594 | [7]; compound concentration: 100uM -0.346 | [7]; compound concentration: 200uM -0.308 | [8]; compound concentration: 0.78uM -0.226 | [8]; compound concentration: 1.56uM -0.458 | [8]; compound concentration: 3.13uM -0.0391 | [8]; compound concentration: 6.25uM -0.447 | [8]; compound concentration: 12.5uM -0.421 | [8]; compound concentration: 25uM -0.293 | [8]; compound concentration: 50uM -0.255 | [8]; compound concentration: 100uM -0.504 | [8]; compound concentration: 200uM -0.644 | [9]; compound concentration: 50uM -0.56 | [10]; compound concentration: 50uM -0.02 | [10]; compound concentration: 200uM 0.295 | [11]; compound concentration: 50uM 0.514 | [12]; compound concentration: 50uM -0.138 | [12]; compound concentration: 200uM -0.338 | [13]; compound concentration: 50uM -0.545 | [13]; compound concentration: 200uM -0.345 | [14]; compound concentration: 50uM 0.265 | [14]; compound concentration: 200uM -0.358 | [15]; compound concentration: 50uM 0.409 | [15]; compound concentration: 200uM -0.517 | [16]; compound concentration: 50uM -0.562 | [16]; compound concentration: 200uM 0.332 | [17]; compound concentration: 50uM -0.946 | [17]; compound concentration: 200uM -0.711 | [18]; compound concentration: 50uM 0.621 | [18]; compound concentration: 200uM -0.242 | [19]; compound concentration: 50uM -0.129 | [19]; compound concentration: 200uM -0.557
active: [1]; compound concentration: 200uM -1.92 | [3]; compound concentration: 200uM -2.93 | [9]; compound concentration: 200uM -1.2 | [11]; compound concentration: 200uM -1.46

USP15 (UniProt Q9Y4E8)
UniProt Q9Y4E8, sequence (Q9Y4E8 whole entry): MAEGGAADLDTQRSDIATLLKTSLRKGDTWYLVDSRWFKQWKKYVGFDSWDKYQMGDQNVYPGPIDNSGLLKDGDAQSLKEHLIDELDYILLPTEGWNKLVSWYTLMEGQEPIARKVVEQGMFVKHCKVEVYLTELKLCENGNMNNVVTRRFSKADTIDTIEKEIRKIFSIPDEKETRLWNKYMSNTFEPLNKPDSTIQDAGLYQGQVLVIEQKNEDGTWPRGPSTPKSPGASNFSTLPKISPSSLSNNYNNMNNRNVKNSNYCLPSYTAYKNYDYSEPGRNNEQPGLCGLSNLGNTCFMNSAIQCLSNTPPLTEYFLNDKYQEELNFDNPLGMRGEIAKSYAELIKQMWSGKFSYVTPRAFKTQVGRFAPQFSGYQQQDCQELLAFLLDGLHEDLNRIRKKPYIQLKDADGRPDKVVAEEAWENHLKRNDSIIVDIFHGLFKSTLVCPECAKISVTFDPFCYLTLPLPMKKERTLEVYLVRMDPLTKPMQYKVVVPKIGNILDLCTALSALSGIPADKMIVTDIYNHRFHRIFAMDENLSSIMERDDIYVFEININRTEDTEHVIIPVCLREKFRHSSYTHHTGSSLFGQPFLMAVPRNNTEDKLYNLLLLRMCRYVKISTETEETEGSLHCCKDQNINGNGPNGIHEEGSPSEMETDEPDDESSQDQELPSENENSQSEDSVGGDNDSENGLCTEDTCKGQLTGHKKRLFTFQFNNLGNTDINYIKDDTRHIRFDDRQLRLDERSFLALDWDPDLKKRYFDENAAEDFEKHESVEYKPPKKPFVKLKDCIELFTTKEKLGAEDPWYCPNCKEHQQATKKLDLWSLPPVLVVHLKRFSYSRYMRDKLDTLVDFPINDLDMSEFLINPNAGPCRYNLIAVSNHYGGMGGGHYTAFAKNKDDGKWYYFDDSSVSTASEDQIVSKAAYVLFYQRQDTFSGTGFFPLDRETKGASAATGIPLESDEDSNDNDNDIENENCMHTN
active: [10]; compound concentration: 200uM -1.38 | [15]; compound concentration: 200uM -1.85 | [16]; compound concentration: 200uM -1.06 | [18]; compound concentration: 200uM -1.88
inactive: [1]; compound concentration: 50uM -0.208 | [1]; compound concentration: 200uM -0.456 | [2]; compound concentration: 50uM -0.352 | [2]; compound concentration: 200uM -0.178 | [3]; compound concentration: 50uM -0.273 | [3]; compound concentration: 200uM -0.899 | [4]; compound concentration: 50uM 0.0231 | [4]; compound concentration: 200uM 0.118 | [5]; compound concentration: 50uM -0.104 | [5]; compound concentration: 200uM -0.0799 | [6]; compound concentration: 0.78uM -0.111 | [6]; compound concentration: 1.56uM 0.00504 | [6]; compound concentration: 3.13uM -0.0668 | [6]; compound concentration: 6.25uM 0.00578 | [6]; compound concentration: 12.5uM 0.00284 | [6]; compound concentration: 25uM -0.194 | [6]; compound concentration: 50uM -0.0476 | [6]; compound concentration: 100uM -0.0886 | [6]; compound concentration: 200uM -0.0894 | [7]; compound concentration: 0.78uM -0.15 | [7]; compound concentration: 1.56uM -0.0871 | [7]; compound concentration: 3.13uM -0.0689 | [7]; compound concentration: 6.25uM -0.0495 | [7]; compound concentration: 12.5uM -0.0456 | [7]; compound concentration: 25uM -0.00914 | [7]; compound concentration: 50uM -0.0377 | [7]; compound concentration: 100uM -0.0901 | [7]; compound concentration: 200uM -0.162 | [8]; compound concentration: 0.78uM -0.089 | [8]; compound concentration: 1.56uM -0.101 | [8]; compound concentration: 3.13uM -0.0661 | [8]; compound concentration: 6.25uM 0.0971 | [8]; compound concentration: 12.5uM -0.119 | [8]; compound concentration: 25uM -0.0896 | [8]; compound concentration: 50uM -0.0399 | [8]; compound concentration: 100uM -0.0575 | [8]; compound concentration: 200uM -0.135 | [9]; compound concentration: 50uM -0.143 | [9]; compound concentration: 200uM -0.873 | [10]; compound concentration: 50uM -0.696 | [11]; compound concentration: 50uM -0.321 | [11]; compound concentration: 200uM -0.664 | [12]; compound concentration: 50uM -0.368 | [12]; compound concentration: 200uM -0.462 | [13]; compound concentration: 50uM -0.242 | [13]; compound concentration: 200uM -0.334 | [14]; compound concentration: 50uM -0.289 | [14]; compound concentration: 200uM -0.43 | [15]; compound concentration: 50uM -0.407 | [16]; compound concentration: 50uM -0.105 | [17]; compound concentration: 50uM -0.404 | [17]; compound concentration: 200uM -0.641 | [18]; compound concentration: 50uM -0.779 | [19]; compound concentration: 50uM 0.0422 | [19]; compound concentration: 200uM -0.0218
